High-throughput results (PubChem)
Only some compounds are listed: those with a hit (about 31% of all), similar ones and a draw of the others.
CYP2C9 inh: inhibitors of human CYP2C9 | inhibition, % at 5 µM | 96,000 tested, 20% active | AID 777 | CYP2C9 Supersomes, luciferin-H conversion, luminescence | P11712;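 active means blocking of liver enzyme CYP2C9 beyond about 50% at 5 µM, limit read from the data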
Target sequence (P11712 whole entry, looked up): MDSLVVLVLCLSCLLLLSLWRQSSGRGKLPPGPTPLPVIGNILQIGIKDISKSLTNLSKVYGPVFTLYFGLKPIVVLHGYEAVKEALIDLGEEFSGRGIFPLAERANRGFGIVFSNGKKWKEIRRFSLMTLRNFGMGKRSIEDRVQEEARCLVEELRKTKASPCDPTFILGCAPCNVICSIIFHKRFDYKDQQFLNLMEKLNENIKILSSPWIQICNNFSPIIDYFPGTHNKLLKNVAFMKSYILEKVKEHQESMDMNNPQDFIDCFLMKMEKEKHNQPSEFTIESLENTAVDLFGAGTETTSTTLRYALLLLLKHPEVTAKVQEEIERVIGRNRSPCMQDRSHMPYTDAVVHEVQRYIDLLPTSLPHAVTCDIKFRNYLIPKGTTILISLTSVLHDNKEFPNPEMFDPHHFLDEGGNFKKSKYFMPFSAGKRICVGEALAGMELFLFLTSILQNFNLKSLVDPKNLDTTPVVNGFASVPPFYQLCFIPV
CYP2C19 inh: blocks human cytochrome P450 2C19 | P33261 | CYP2C19 Supersomes, luciferin-H EGE luminescence, 30 min | inhibition, % at 5 µM | 96,000 tested, 21% active | AID 778;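 active means CYP2C19 inhibition above a set limit at 5 µM in the primary screen, cut at about 50% in these data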;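 further: plate controls were negative control wells for no effect and 2.5 mM tranylcypromine positive control for full effect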
CYP2C19 act: increases human CYP2C19 enzyme activity; activation factor at 5 µM; P33261; 96,000 tested, under 10 active; recombinant CYP2C19, luciferin-H EGE luminescence; active compounds read high; 0 = fully inhibited enzyme, 1 = untreated enzyme;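 active means activation factor of at least 2 at 5 µM in the primary screen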;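 further: 0 = wells with 2.5 mM tranylcypromine and 1 = vehicle-only wells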
CYP2C9 activ: CYP2C9 (human) activation | 96,000 tested, 1.4% active | P11712 | recombinant CYP2C9, luciferin-H conversion, luminescence; active compounds read high; factor 1 = untreated enzyme, 0 = blocked | activation factor at 5 µM;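 active means activation factor of 2 or more for CYP2C9 at a 5 µM dose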;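 further: 0 = sulfaphenazole-blocked wells and 1 = vehicle-only wells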
PLAP act: human PLAP activation; purified PLAP enzyme, luminescent substrate read-out; active compounds read high; 96,000 tested, 1.2% active; P05187; activation fold at 20 µM; AID 696; in the data active means activation fold above about 2
Numbers without * were called inactive.

SMILES	CYP2C9 inh	CYP2C19 inh	CYP2C19 act	CYP2C9 activ	PLAP act
O=C(NCc1ccccc1Cl)C1CCCN(S(=O)(=O)c2cnc[nH]2)C1 (stereo unspecified)	92*	96*	0	0.1	1.2
O=C(c1cccc(F)c1)N1CCN(C(=O)c2cc3ncc(Br)cn3n2)CC1	11	24	0.8	0.9	1
CC(C)(C)C(=O)CSc1nc2ncc(Br)cc2[nH]1	46	91*	0.1	0.5	1.2
CCOc1ccc(NC(=O)Cn2nnc(-c3ccccc3F)n2)cc1	3	-4	1	1	0.7
CCOC(=O)CSc1n[nH]c(-c2cccnc2)n1	-14	-13	1.1	1.1	0.9
CC(=O)Nc1ccc(S(=O)(=O)N2CCN(C)CC2)cc1	-12	6	0.9	1.1	1
CCN(CCCNC(=O)C1CCN(S(=O)(=O)N2CCOCC2)CC1)c1cccc(C)c1	12	14	0.9	0.9	1.4
N#Cc1nc(COc2ccccc2Cl)oc1NCc1cccnc1	36	91*	0.1	0.6	1.1
C=CCC(=O)OCC(=O)Nc1ccc(Oc2ccccc2)cc1	-6	6	0.9	1.1	0.9
COc1ccc(C2(O)CCN(Cc3nnnn3Cc3ccc(F)cc3)CC2)cc1	-2	-8	1.1	1	1.3
O=C(NCc1ccco1)Nc1ccc2nsnc2c1	40	4	1	0.6	0.8
O=c1n(S(=O)(=O)c2cccc3cccnc23)c2ccccc2n1S(=O)(=O)c1cccc2cccnc12	48	17	0.8	0.5	1.5
FC(F)(F)c1ccc(CN2CCCCCC2)cc1	18	53*	0.5	0.8	1
O=C(NCc1cccnc1)C1CCN(S(=O)(=O)N2CCC3(CC2)OCCO3)CC1	-6	-12	1.1	1.1	0.9
CCCCn1cnc2cc(NCc3ccncc3)ccc21	62*	56*	0.4	0.4	1
CSc1nsc(SC)c1NC(=O)OCCc1ccccn1	35	95*	0	0.6	1
Cc1ccc(S(=O)(=O)c2c(N)n(CCN3CCOCC3)c3nc4ccccc4nc23)cc1C	0	72*	0.3	1	1
CNC(=S)N1CCN(c2ccc(OC)cc2)CC1	15	70*	0.3	0.8	1
Cn1c(=O)c2cc(S(=O)(=O)NCCC(=O)NCC3CCCO3)ccc2n(C)c1=O (stereo unspecified)	15	6	0.9	0.8	1
CCOC(=O)c1c(CN2CCN(CCO)CC2)n(C)c2cc(Br)c(OC)cc12	79*	9	0.9	0.2	1.5
Cc1ccc(C(=O)Oc2oc(-c3ccco3)nc2C=Nc2ccccc2)cc1	9	18	0.8	0.9	1.1
CCCC(C)C(=O)Nc1cccc(NC(C)=O)c1 (stereo unspecified)	10	0	1	0.9	1
C/C(CC1CC(COCC(C)C)OC1=O)=N\Nc1nc(-c2ccccc2)cs1 (stereo unspecified)	72*	89*	0.1	0.3	1
Nc1nnc(SCC(=O)c2ccccc2)s1	0	21	0.8	1	0.9
COC(=O)c1ccc(CSc2nc(C(F)(F)F)c3c(c2C#N)CCC3)o1	6	78*	0.2	0.9	1.3
SMILES	CYP2C9 inh	CYP2C19 inh	CYP2C19 act	CYP2C9 activ	PLAP act
CCc1cc(=O)oc2cc(OCC(N)=O)c(Cl)cc12	-6	-4	1	1.1	0.7
CCCCCCOC(=O)C(C#N)c1nc2ccccc2nc1N1CCCCC1 (stereo unspecified)	30	36	0.6	0.7	1.1
O=S(=O)(NCc1ccco1)N1CCCCCC1	16	63*	0.4	0.8	0.8
CCCC(=O)N1CCN(c2ccc(NC(=O)c3ccco3)cc2)CC1	1	7	0.9	1	1
COc1cccc(CNC(=O)C2CCN(S(=O)(=O)N3CC(C)CC(C)C3)CC2)c1 (stereo unspecified)	10	15	0.8	0.9	1.1
Cc1ccc(NC(=O)CCC(=O)O)cc1F	-19	-24	1.2	1.2	1
O=C(NCCOc1ccccc1Cl)c1cc(F)c(F)cc1Cl	-78	32	0.7	1.8	0.9
COc1ccc(NC(=O)CCn2cccc2)cc1	3	51*	0.5	1	1.1
Cc1ccc(-c2cn(S(=O)(=O)c3cccc4nsnc34)nc2N)cc1	69*	89*	0.1	0.3	1
O=c1cc2c(nn1Cc1ccccc1Cl)-c1ccccc1CC2	94*	95*	0	0.1	1.6
CCCCOc1nc2ccccc2nc1C(C#N)C(=O)NC1CCCCC1 (stereo unspecified)	50	12	0.9	0.5	1.4
Cc1cccc(C)c1NC(=O)C1(N(Cc2ccco2)C(=O)c2ccccn2)CCCC1	63*	41	0.6	0.4	1.4
CC(C)Cn1c(N)c(C(=O)COC(=O)c2cc(-c3ccco3)nc3ccccc23)c(=O)n(C)c1=O	29	-15	1.1	0.7	1.5
CCOC(=O)C1=C(N)n2c(s/c(=C\c3cccs3)c2=O)=C(C(=O)OCC)C1c1cccs1 (stereo unspecified)	78*	29	0.7	0.2	1.1
COc1cccc(-c2nn(C)c3sc(C(=O)NCc4ccccn4)cc23)c1	50	13	0.9	0.5	1
Clc1ccc(Cn2cc(/C=N/n3cnnc3)c3ccccc32)c(Cl)c1	45	43	0.6	0.6	1.1
COc1cc(OC)cc(C(=O)N[C@H](C(=O)OCC(=O)c2ccc3c(c2)NC(=O)CO3)C(C)C)c1	26	29	0.7	0.7	1.1
CCn1c(SCC(=O)Nc2ccccc2-c2ccccc2)nnc1-c1ccoc1C	86*	80*	0.2	0.1	1.8
CC(C)Cn1c(C(C)C)nc([N+](=O)[O-])c1S(=O)(=O)c1ccc(F)cc1	13	66*	0.3	0.9	1
CN(C)C(=O)N1CCC(C(=O)NCc2ccccc2Cl)CC1	-38	6	0.9	1.4	1.2
CC(=O)c1c(C(C)=O)c(C)n(-c2nc(-c3ccc(C)c(C)c3)c(C)s2)c1C	4	-1	1	1	1.3
O=C(NCC1CCCO1)c1ccc(CS(=O)(=O)c2c(Cl)cccc2Cl)o1 (stereo unspecified)	-87	54*	0.5	1.9	1.1
CC(NC(=O)c1ccco1)C(=O)N1CCc2ccccc2C1 (stereo unspecified)	-4	28	0.7	1	1.2
CCOC(=O)C1=C(CNCc2ccc(C)cc2)NC(=O)NC1c1cc(C)ccc1C (stereo unspecified)	55*	47	0.5	0.5	1.6
Cc1ccc(C(=O)CSc2nc(C)cc(C)c2C(N)=O)cc1	60*	77*	0.2	0.4	0.9
Cc1ccc(CSc2nnc([C@@H]3CCCN3)o2)cc1	8	50*	0.5	0.9	0.9
COc1cc(/C=C2\SC(c3ccc(C)cc3)=NC2=O)cc(OC)c1O	82*	71*	0.3	0.2	0.7
Cc1ccc(C(=O)OCc2ccc3c(c2)OCO3)cc1S(=O)(=O)N1CCCCC1	95*	79*	0.2	0	1.1
